Screening data deposited in PubChem BioAssay by The Scripps Research Institute Molecular Screening Center.
FBW7 activator – FBW7 E3 ligase activators, primary screen, biochemical, AlphaScreen, human | F-box/WD repeat-containing protein 7 (Homo sapiens), Q969H0 | AlphaScreen FBW7–phospho-cyclin E peptide binding, activator screen | normalized activity (activation), % at 26.1 µM | actives 0.13% (n = 650,000); in the data active = normalized activity above about 1.9%;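 also: purified mutant Fbw7 with reduced substrate affinity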
Target sequence (Q969H0 whole entry, looked up): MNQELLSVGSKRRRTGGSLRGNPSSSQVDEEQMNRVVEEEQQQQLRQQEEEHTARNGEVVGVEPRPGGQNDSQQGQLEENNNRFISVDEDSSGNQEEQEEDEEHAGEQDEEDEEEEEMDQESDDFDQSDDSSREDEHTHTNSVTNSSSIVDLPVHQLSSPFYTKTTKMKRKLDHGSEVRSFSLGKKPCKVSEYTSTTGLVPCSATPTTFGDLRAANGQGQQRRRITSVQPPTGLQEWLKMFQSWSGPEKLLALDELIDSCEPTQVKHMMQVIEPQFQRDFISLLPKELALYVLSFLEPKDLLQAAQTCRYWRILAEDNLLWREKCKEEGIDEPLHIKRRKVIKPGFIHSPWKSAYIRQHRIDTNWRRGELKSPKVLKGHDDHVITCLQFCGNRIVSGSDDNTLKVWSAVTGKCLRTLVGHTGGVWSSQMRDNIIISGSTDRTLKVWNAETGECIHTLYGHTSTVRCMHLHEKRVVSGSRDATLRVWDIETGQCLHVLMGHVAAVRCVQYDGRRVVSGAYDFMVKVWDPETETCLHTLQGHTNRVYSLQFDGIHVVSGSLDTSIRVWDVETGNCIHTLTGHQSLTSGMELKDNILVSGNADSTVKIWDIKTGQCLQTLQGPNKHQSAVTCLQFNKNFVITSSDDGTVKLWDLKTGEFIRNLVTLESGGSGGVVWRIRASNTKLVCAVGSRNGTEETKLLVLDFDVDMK
GPR151 ag – activators of human GPR151, primary screen, cell-based, PathHunter beta-arrestin, luminescence; G-protein coupled receptor 151 (Homo sapiens), Q8TDV0; PathHunter beta-arrestin GPR151 cells; activation, % at 11.2 µM; actives 1% (n = 650,000); AID 1508602, 2020; in the data active = activation above about 4.9%;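 also: 0% = median of compound wells and 100% = cells with positive control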
MITF primary – MITF inhibitors, primary screen, biochemical, AlphaScreen, human | Microphthalmia-associated transcription factor (Homo sapiens), O75030 | AlphaScreen MITF homodimerization, bead proximity signal | inhibition, % at 2.6 µM | actives 0.91% (n = 650,000); in the data active = inhibition above about 50%;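 also: 0% = vehicle wells with protein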
TEAD-YAP block – TEAD-YAP interaction inhibition, primary screen, TEAD-YAP interaction inhibitor project, luminescence, HEK-TIYL cells | actives 1.4% (n = 640,000) | AID 1259422, 2018 | inhibition, % at 9.12 µM | TEAD-Gal4/YAP UAS-luciferase luminescence; in the data active = inhibition above about 32%;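 also: 0% = median of test compound wells and 100% = reference inhibitor wells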
Numbers without * were called inactive. Most compounds without a hit are left out; they make up all but 3.5% or so of the library.

SMILES | FBW7 activator | GPR151 ag | MITF primary | TEAD-YAP block
COc1cccc(/C=c2\sc3nc(-c4ccccc4OC)nn3c2=O)c1 | 0.1 | -0.3 | -8.4 | 2.4
CCOc1cc(C2Nc3ccc(C(=O)c4ccccc4)cc3NC3=C2C(=O)CCC3)ccc1O (configuration not stated) | -0.2 | 0.9 | 3.1 | 64.4*
COc1ccc(Cl)cc1NC(=O)CN(c1cc(C)ccc1C)S(C)(=O)=O | 0.2 | -1.1 | 5.1 | 9.5
O=C(NCCOc1ccccc1)c1cc(NCc2ccc3c(c2)OCO3)nc2ccccc12 | 0.0 | 6.1* | 13.4 | -5.5
COc1c(O)ccc(/C=N/NC(=O)COc2ccccc2C)c1[N+](=O)[O-] | 0.0 | 2.9 | -4.8 | -8.0
CN(C)CCN1C(=O)C(=O)/C(=C(\O)c2ccccc2)C1c1ccccc1 (configuration not stated) | 1.0 | -0.7 | 17.8 | -4.6
CCOC(=O)N1CCc2c(sc(NC(=O)Cc3ccccc3)c2C(N)=O)C1 | 0.2 | -0.9 | 17.0 | -2.9
COc1ccc(C(=O)Nc2ncc(Cc3ccc(F)cc3)s2)cc1OC | 1.0 | 0.2 | 10.0 | 54.8*
O=C1NC(=O)C(=Cc2cc(Br)ccc2OCc2ccc(C(=O)O)cc2)C(=O)N1 | -1.2 | 0.2 | -1.8 | -1.1
O=S(=O)(c1ccc(Cl)c(Cl)c1)N1CCc2ccccc21 | 0.0 | 1.2 | -6.9 | 14.3
COc1ccc(-c2nnc(SCC(=O)Nc3ccc(C(N)=O)cc3)n2CC(C)C)cc1 | -0.2 | -1.8 | -3.4 | 5.4
C=CCOc1ccccc1CNc1cccc(C(=O)O)c1 | 0.4 | -2.0 | 16.7 | 2.0
COc1ccc(C2CC(=O)C3=C(C2)NC(C)=C(C(=O)OC2CCCCC2)C3c2cccc(C)c2)cc1OC (configuration not stated) | 0.5 | 0.3 | 7.4 | 46.1*
Fc1ccc(Nc2nc(NCc3ccco3)c3ccccc3n2)cc1 | 0.3 | 0.5 | 29.1 | 35.6*
COc1ccc(-c2cc(Nc3ccc(Oc4ccccc4)cc3)nc(N)n2)cc1 | 0.1 | 4.9 | 7.9 | -1.9
COc1ccc2ccc(OC)c(/C=C3/C(=O)Nc4ccccc43)c2c1 | -0.1 | 0.3 | -3.5 | 53.4*
COc1ccc(C(NC(C)=O)c2ccc3cccnc3c2O)cc1 (configuration not stated) | -1.8 | 0.4 | 47.9 | 85.8*
Cc1cc(C)c2oc(-c3cccc(NC(=S)NC(=O)c4cncc(Br)c4)c3)nc2c1 | -0.1 | -0.2 | -1.3 | -13.6
O=C1CCCN1CCCNc1nc(Nc2nccc3ccccc23)nc2c1ncn2-c1ccsc1 | 0.0 | 1.5 | -1.0 | 58.9*
c1ccc(-c2csc3ncnc(NCc4ccco4)c23)cc1 | -0.1 | 2.2 | 16.4 | 33.7*
COc1ccc(C2CC(=O)C=C(Nc3cc(Cl)ccc3O)C2)cc1 (configuration not stated) | 2.1* | -0.4 | 3.7 | 2.9
COc1ccc(CN(C)Cc2nc(CCc3ccccc3)no2)c2cccnc12 | 0.6 | -1.4 | 5.8 | 35.4*
CSc1cccc(NC(=O)c2ccc(CNc3c(N4CCC(C)CC4)c(=O)c3=O)cc2)c1 | -0.2 | 1.7 | 1.6 | 6.6
COc1cccc(OC)c1OCCOc1ccccc1C | -0.1 | -0.1 | -12.5 | 7.5
COc1cccc(C2CC(=O)C=C(NCc3ccccc3OC)C2)c1 (configuration not stated) | 0.8 | 0.4 | 11.5 | 52.3*
SMILES | FBW7 activator | GPR151 ag | MITF primary | TEAD-YAP block
O=C(Nc1ccc(Oc2ccccc2)cc1)c1ccc2c(=O)n(-c3cc(C(F)(F)F)ccc3Cl)c(=S)[nH]c2c1 | 0.0 | 0.0 | -6.7 | 35.7*
O=C(Nc1cccc(O)c1)c1ccc(N2C(=O)c3cccc([N+](=O)[O-])c3C2=O)cc1 | 0.3 | -2.6 | 15.5 | 34.2*
O=C(c1cccc(S(=O)(=O)N2CCCC2)c1)c1cccc(S(=O)(=O)N2CCCC2)c1 | -0.2 | 1.6 | -7.8 | 33.2*
COc1cc(C2C(C(=O)OC3CCCC3)=C(C)NC3=C2C(=O)CC(C)(C)C3)cc(Cl)c1O (configuration not stated) | 0.1 | -1.2 | -7.8 | 9.9
Cc1ccc(C(=O)N2CCN(c3ccc([N+](=O)[O-])cc3)CC2C)cc1 (configuration not stated) | -0.1 | 1.0 | 5.3 | 39.0*
COc1cccc(Cn2c(=O)n(CCCCC(=O)NC3CCCCC3)c(=O)c3ccccc32)c1 | -0.1 | -1.3 | -14.6 | 1.2
COc1ccc2c(c1)C(C)CC(C)(C)N2C(=O)CCl (configuration not stated) | -0.5 | 0.1 | 0.4 | 41.1*
C/C(=N\N=C1/NC(=O)C(CC(=O)O)S1)c1ccc2ccccc2c1O (configuration not stated) | -0.1 | 3.6 | 83.1* | -7.5
CCCn1cc(NC(=O)c2ccc(Br)o2)cn1 | 0.1 | -2.6 | -0.5 | -50.8
COc1ccc(CNc2ccnc3c(-c4ccccc4)cnn23)cc1 | 1.9* | -0.7 | 2.2 | -17.6
Cc1cccc(-c2nnc(SCC(=O)Nc3ccccc3F)o2)c1 | 0.0 | -0.4 | -1.3 | 63.8*
